# Measured values taken from PubChem BioAssay (NCI).
# This is part of a sample that, as a whole, favours compounds with a hit. Of some 79,000 tested, about 15% had one in any assay. Activity calls are given as the source filed them. Rule as the data show it: active = growth inhibition above about 70%; inactive = the rest.
# Test: NCI Yeast Anticancer Drug Screen. Data for the rad50 strain (AID 155);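 also: 0% = growth of vehicle-only cultures of the same strain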
# Details: S. cerevisiae rad50 strain growth inhibition; at 5.0 µM (retest, dose inferred, filed as 0.5); stronger effect = higher value
# How it was run: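 A DNA repair-deficient yeast mutant serves as the test organism; compound-induced growth inhibition is calculated against vehicle-treated cells.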
row,Compound,growth inhibition
1,CCOP(=O)(OCC)C(Cc1ccccc1)N=C(c1ccccc1)c1ccccc1 (centres undefined),12% (inactive)
2,CCc1ncnc2cc(OCC3CO3)c(OC)cc12 (centres undefined),72% (active)
3,CCOC(=O)[C@H]1Nc2ccccc2C2c3ccccc3CC21 (some centres undefined),15% (inactive)
4,O=CNc1ccc2c(c1)C(=O)c1ccccc1-2,7% (inactive)
5,CCOc1ccc2c(c1)c(CC(=O)O)cn2C,-74% (inactive)
6,OC1CSCCCSCCSCCCSC1,-11% (inactive)
7,N#Cc1c(N)[nH]c2ccc(Sc3ccccc3)cc12,-3% (inactive)
8,Cc1ccc(-c2ccc(Nc3c4ccccc4nc4ccccc34)cc2)cn1,81% (active)
9,c1ccc2c(c1)NC(NC1Nc3ccccc3N1)N2,9% (inactive)
10,OC(COc1cccc2ccccc12)CN1CCOCC1 (centres undefined),54% (inactive)
11,CCC/C(Cl)=N\OC(=O)Nc1ccc(Br)cc1,9% (inactive)
12,COc1ccc(/C=C2\SC(=S)N(/C=C/c3nc4ccccc4[nH]c3=O)C2=O)cc1OC,-12% (inactive)
13,O=C(NNc1ccnc2cc(Cl)ccc12)/C(=C\c1ccccc1Cl)NC(=O)c1ccccc1,-11% (inactive)
14,CSC1=NNC(SC)=NN1,49% (inactive)
15,Cc1c(C2=C(Br)C(=O)N(C)C2=O)c(=O)n(C)c(=O)n1C,10% (inactive)
16,NCCNc1ccc(NCCN)c2c1C(=O)c1c(O)ccc(O)c1C2=O,73% (active)
17,Cn1c(=O)c(-c2ccccc2)c(N=[N+]=[N-])c2ccccc21,-22% (inactive)
18,CCCCCCCCCCCCCCCCCCOCC(O)COP(=O)(O)OCC1OC(n2cc(F)c(=O)[nH]c2=O)CC1O (centres undefined),91% (active)
19,CCS(=O)(=O)c1ccc(/C=C/C=N/NC(=S)NCC(C)C)cc1,5% (inactive)
20,CCC(=O)Oc1c(Cl)cc(Cl)c2ccccc12,8% (inactive)

row,Compound,growth inhibition
1,COc1cc2c3c(cccc3c1)C(=O)N(CCN(C)C)C2=O,23% (inactive)
2,CN(C)c1ccc(C(C#N)=C(C#N)C#N)cc1,-127% (inactive)
3,O=C(CCCN1CCC2(CC1)CC(=O)N(N1CCCCCC1)C2=O)c1ccc(F)cc1,14% (inactive)
4,O=C1C2C(C(=O)N1c1ccc(OCc3ccccc3)cc1)C1c3ccccc3C2C2CCCCN21 (centres undefined),3% (inactive)
5,CCN(CC)CCC(=O)c1ccc(Oc2ccc(F)cc2)cc1,46% (inactive)
6,O=Nc1c(NO)ccc2nn(-c3ccccc3)nc12,18% (inactive)
7,CC(=O)SCCC[Si](C)(C)CCCSC(C)=O,-1% (inactive)
8,O=C(O)C1CCCCC1c1c2ccc(=O)c(O)c-2oc2c(O)c(O)ccc12 (centres undefined),9% (inactive)
9,Cc1ccc(NN(NC(=O)OC(C)C)C(=O)OC(C)C)cc1,3% (inactive)
10,O=C1c2ccccc2C(=O)c2cc(CBr)ccc21,48% (inactive)
11,Cc1c(C(Cc2ccccc2N(C)C(=O)/C=C\C(=O)O)c2c[nH]c3ccccc23)c2ccccc2n1C (centres undefined),-12% (inactive)
12,CC(C)/C(Cl)=N\OC(=O)Nc1ccc(F)cc1,24% (inactive)
13,O=C1OC(=O)C2CCCC3CCCC1C32 (centres undefined),-10% (inactive)
14,CCOC(=O)C(NC(=O)c1ccccc1)(N1CCN(c2cc3c(cc2F)c(=O)c(C(=O)O)cn3C2CC2)CC1)C(F)(F)F (centres undefined),-7% (inactive)
15,COc1ccc(NC(=S)N/N=C(\c2ccccc2)c2ccccn2)cc1,12% (inactive)
16,C=CCC1=C(C)C(OC(=O)/C=C/c2ccccc2)CC1=O (centres undefined),10% (inactive)
17,NNc1c(F)c(F)cc(F)c1F,-16% (inactive)
18,COP(=O)(OC)/C(=C\C1=CN(C(c2ccccc2)(c2ccccc2)c2ccccc2)CN1)NC=O,2% (inactive)
19,COC(=O)c1cc(-c2ccc(C)cc2)[nH]c(=O)c1C#N,-5% (inactive)
